hcDAF12 agonist = H. contortus DAF-12 nuclear receptor activators, primary screen, cell-based, luminescence, HEK293, lit1-tk-luc reporter; HEK293 hcDAF-12 lit1-tk-luc reporter; 0% DMSO, 100% Δ7-dafachronic acid; AID 652067, 2013; 370,000 compounds, 1.4% hits; activation, % at 6.8 µM;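 active means activation above the mean of all tested compounds plus 3 SD, cut at about 5.5% in these data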;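 further: 100% = response to 3 µM Δ7-dafachronic acid high control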
DAX1 inh-1 = DAX1 (NR0B1) inhibitors on StAR promoter, primary screen, cell-based, luminescence, SF-1 (NR5A1), full-length DAX-1; HEK293T StAR-luciferase reporter, SF-1/DAX-1 repression relief; inhibition, % at 6.8 µM; 370,000 compounds, 1.1% hits; AID 652010, 2013;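 active means inhibition above the mean over all tested compounds plus 3 SD, cut at about 3.6% in these data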;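 further: 0% = DAX-1 cells with DMSO and 100% = cells lacking DAX-1 with DMSO; higher inhibition means more luminescence from relief of DAX-1 repression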
hgDAF12 agonist = H. glycines DAF-12 receptor agonists, primary screen, cell-based, luminescence, HEK293, GAL4 fusion, UAS-luciferase. Nuclear hormone receptor DAF-12 (Heterodera glycines), GAL4 fusion. HEK293 GAL4-hgDAF12 UAS-luciferase reporter, agonist luminescence; normalized to butyrate control. activation, % at 6.8 µM. 370,000 compounds, 1.8% hits;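 active means activation above a cutoff set at the mean of all screened compounds plus 3 SD, cut at about 10% in these data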;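 further: 0% = DMSO wells and 100% = sodium butyrate wells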
DAX1 inh-2 = DAX1 (NR0B1) inhibitors, primary screen, cell-based, HEK293, Gal4-DAX1, luciferase luminescence; Nuclear receptor subfamily 0 group B member 1 (Homo sapiens), P51843; HEK293 Gal4-DAX1 luciferase reporter; inhibition, % at 6.75 µM; 340,000 compounds, 0.99% hits;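 active means inhibition above the mean over all tested compounds plus 3 SD, cut at about 4.2% in these data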;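 further: 0% = DAX1-transfected cells with DMSO and 100% = empty-vector control cells with DMSO; inhibition shows as a rise in luminescence from relieved DAX1 repression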
Target sequence (P51843 207-470 limits assumed): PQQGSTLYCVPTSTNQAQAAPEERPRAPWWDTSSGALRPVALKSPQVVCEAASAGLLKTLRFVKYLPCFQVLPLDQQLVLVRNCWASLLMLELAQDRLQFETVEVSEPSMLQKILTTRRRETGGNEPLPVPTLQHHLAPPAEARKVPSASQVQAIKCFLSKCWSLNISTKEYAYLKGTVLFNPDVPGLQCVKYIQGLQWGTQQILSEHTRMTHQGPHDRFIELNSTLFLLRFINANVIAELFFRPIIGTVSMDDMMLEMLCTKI
ssDAF-12 act = S. stercoralis DAF-12 nuclear receptor activators, primary screen, cell-based, luminescence, HEK293, GRIP1 co-expression, lit1-tk-luc | Nuclear hormone receptor DAF-12 (Strongyloides stercoralis) | activation, % at 6.8 µM | 370,000 compounds, 1% hits | HEK293 ssDAF-12/GRIP1 lit1-tk-luc reporter; % of 3 µM dafachronic acid response;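 active means activation above the mean over all tested compounds plus 3 SD, cut at about 0.9% in these data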;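 further: 0% = DMSO-only wells and 100% = 3 µM delta7-dafachronic acid wells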
* = called active by the depositor; . = not tested or not shown. Rows were chosen to be rich in hits. Some 4.1% of all compounds tested hit in one or more screens of this group.

SMILES	hcDAF12 agonist	DAX1 inh-1	hgDAF12 agonist	DAX1 inh-2	ssDAF-12 act
O=c1[nH]c(-c2ccc3c(c2)OCO3)nc2c1sc(=S)n2-c1ccccc1	1.8	-0.3	-1.8	2.1	1.0*
O=C1C=CC(=O)N1c1ccccc1N1C(=O)C=CC1=O	-1.6	4.0*	-1.4	4.3*	0.1
COc1ccc(C(C#N)=C2C=CC(=NO)C=C2)cc1	-2.5	-0.5	-0.5	-0.9	1.3*
Cc1onc(-c2ccccc2)c1C(=O)Nc1ccc(NC(=O)c2c(-c3ccccc3)noc2C)cc1	1.6	0.1	1.3	5.1*	-1.1
Cc1ccc(-n2nnnc2SCn2nnc3ccccc3c2=O)cc1	1.4	0.2	13.1*	1.6	-0.2
O=C(Nc1ccc(C(=O)O)cc1)/C(=C\c1ccc([N+](=O)[O-])cc1)NC(=O)c1ccco1	0.3	-0.3	-2.2	4.3*	-1.2
CSCCC(N=C(NS(=O)(=O)c1ccc(C)cc1)c1ccccc1)C(=O)O (configuration not stated)	1.7	0.0	4.1	4.3*	-1.6
COC(=O)CCC(=O)c1oc2ccc(Br)cc2c1N	1.4	2.5	11.0*	3.0	-0.5
Cc1ccc(S(=O)(=O)Nc2cccc(-c3ccc(N4CCCCCC4)nn3)c2)cc1C	1.9	2.9	5.4	0.6	-1.2
COc1ccc(NC(=S)c2ccc3ccccc3n2)cc1	.	.	.	2.8	.
O=C(Nc1c2c(nn1-c1cccc(Cl)c1)CS(=O)(=O)C2)c1ccco1	0.5	0.2	-0.2	0.1	-1.6
CC(Cc1ccccc1)=NNc1ccc([N+](=O)[O-])cc1[N+](=O)[O-]	0.1	0.5	2.7	-0.7	2.4*
Cc1c(-c2ccccc2)[nH]n2c(=O)c3c(nc12)CCCC3	2.4	2.5	10.5*	2.1	-0.5
CCCC(=O)n1nc(-c2ccc(C)cc2)nc1NCc1ccco1	1.1	1.6	12.7*	1.1	-1.2
Nc1ccc(O)c(-c2nc3ccccc3s2)c1	4.1	2.0	7.0	1.4	1.2*
COc1ccc(-c2cc(=O)oc3cc(OCC(=O)NCC4CCC(C(=O)O)CC4)ccc23)cc1 (configuration not stated)	-1.0	-0.7	-1.1	-0.4	-1.4
COc1ccc(CC(=O)NCC2CCCN(Cc3ccc(F)cc3F)C2)cc1 (configuration not stated)	5.2	0.6	11.6*	-0.8	0.5
CS(=O)(=O)c1cccc(-c2nnc(NC(=O)CCS(=O)(=O)c3ccccc3)o2)c1	0.9	0.7	3.3	4.6*	-0.4
Cc1cc(NC(=O)CN2CCN(c3ccccc3O)CC2)no1	0.5	0.2	0.1	-0.1	1.1*
Cc1cccc(OCc2cc(-c3ccccc3)no2)c1C	1.1	0.7	3.3	2.5	-0.7
Cc1ccc(-c2csc(NC(=O)C3=COCCO3)n2)cc1	1.5	1.1	9.8	0.5	-1.1
CCCN1C(=O)C(O)(c2c(C)[nH]c3ccccc23)c2ccccc21 (configuration not stated)	3.8	-0.4	1.0	2.5	-0.3
CCOC(=O)c1c[nH]c2c([N+](=O)[O-])cc(OC)cc2c1=O	0.2	-0.5	-2.3	0.7	-1.2
CCCc1ccc(NC(C)C(=O)Nc2ccc(S(=O)(=O)N3CCOCC3)cc2)cc1 (configuration not stated)	0.1	-1.5	-0.4	-0.6	-1.3
O=C(Nc1ccccc1C(F)(F)F)NC1(C(=O)N2CCOCC2)CCCCC1	5.7*	2.4	1.9	0.4	-0.4
SMILES	hcDAF12 agonist	DAX1 inh-1	hgDAF12 agonist	DAX1 inh-2	ssDAF-12 act
O=C(/C=C/c1ccco1)N1CCN(S(=O)(=O)c2cccs2)CC1	-1.9	-0.7	0.0	6.6*	-1.2
Cc1ccc(C(=O)O/N=C(\N)c2ccccn2)cc1	-2.2	-0.6	-8.5	-2.8	-1.9
Cc1cc(-c2c(C)[nH]n(-c3ccccc3)c2=O)n(-c2ccccc2)n1	0.3	-0.6	1.5	-1.2	-0.4
COc1ccc(Nc2cc(C)nc3nc(C)nn23)cc1Cl	-0.5	-0.7	-2.1	4.6*	-0.9
COc1ccc(-c2cc(C(=O)Nc3ccc(C(N)=O)cc3)c3ccccc3n2)cc1	0.8	0.6	10.7*	0.3	-0.6
N[C@H](C(=O)N1CCC[C@@H]1C(=O)N1CCC2CCN(S(=O)(=O)c3ccccc3)CC21)c1ccccc1 (some centres not stated)	0.6	3.0	-1.6	.	-1.1
COc1ccc([C@H]2OC(=O)C[C@H]2C(=O)N2CCCC2)cc1OC	-1.0	-0.3	1.0	.	-0.9
OC1CCN(Cc2cccc3ccccc23)CC1	-1.0	-0.5	1.5	5.0*	-1.0
CCOC(=O)c1c(C)[nH]c(C2=NNC(=Nc3ccccc3OC)SC2)c1C	6.0*	0.5	2.7	1.4	-0.4
O=C(Nc1ncc([N+](=O)[O-])s1)c1ccccc1Br	3.0	-0.1	5.6	1.1	-0.2
O=C1c2ccccc2C(c2nnnn2Cc2ccccc2)N1C1CC1 (configuration not stated)	-0.6	2.6	4.2	.	-1.1
Fc1ccc(CSc2nc3ccccc3[nH]2)cc1	3.1	3.4	11.6*	3.3	-0.2
CCOC(=O)N/N=C/c1ccc(F)cc1F	0.8	0.0	4.4	0.3	1.0*
NC(=NCCc1c[nH]c2ccccc12)NC(=O)OCc1ccccc1	-1.4	-0.9	-2.8	.	-1.0
CC1=C(C(=O)N(C)C)CC(CC(=O)NC2CCCCC2)C(=O)N1CCC1=CCCCC1 (configuration not stated)	0.3	2.5	5.5	1.2	-0.7
C/C(=N\NC(=O)c1nnn(-c2nonc2N)c1CN1CCc2ccccc21)c1ccccc1O	5.6*	-0.2	0.0	0.2	-0.8
O=C(O)c1ccccc1N/N=C/c1c(Sc2nnnn2-c2ccccc2)nc2ccccn2c1=O	-1.0	1.7	-1.6	-0.3	0.0
O=C(Nc1cccc2ccccc12)N1CCCN(c2c(Cl)cncc2Cl)CC1	-1.7	-0.3	-0.5	1.6	-1.3
C=CCN1C2CCCC1CC(NC(=O)Nc1cc(C)cc(C)c1)C2 (configuration not stated)	-2.0	-0.3	-4.0	-0.6	-0.8
CC(C)c1ccc(NC(=O)CSc2nnc(-c3ccco3)n2C)cc1	-2.6	-0.2	-3.5	.	-0.9
O=C(CCc1ccccc1)NNC(=O)Cc1ccc(Cl)cc1	-0.5	0.1	3.1	-0.8	-0.9
Cc1ccc2nc(CCc3ccc(N)cc3)[nH]c2c1	1.9	1.0	11.4*	1.5	0.5

High-throughput results from PubChem BioAssay.
